Screens as filed in PubChem BioAssay.
Hits are enriched below; roughly 5.7% of the tested compounds scored in any of these assays.
hcDAF-12 act = H. contortus DAF-12 activation, primary screen; HEK293 hcDAF-12 lit1-tk-luc reporter, luminescence; 0% DMSO, 100% Δ7-dafachronic acid; activation, % at 6.8 µM; actives 1.4% (n = 370,000); AID 652067;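 active = activation above the mean of all tested compounds plus 3 SD, cut at about 5.5% in these data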;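 note: 100% = response to 3 µM Δ7-dafachronic acid high control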
hgDAF-12 ag = agonists of H. glycines DAF-12 nuclear receptor; HEK293 GAL4-hgDAF12 UAS-luciferase reporter, agonist luminescence; normalized to butyrate control; AID 687014; actives 1.8% (n = 370,000); activation, % at 6.8 µM;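 active = activation above a cutoff set at the mean of all screened compounds plus 3 SD, cut at about 10% in these data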;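 note: 0% = DMSO wells and 100% = sodium butyrate wells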
DAX1 inh-1 = NR0B1 (DAX1) inhibition; inhibition, % at 6.75 µM; HEK293 Gal4-DAX1 luciferase reporter, luminescence; P51843; actives 0.99% (n = 340,000);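 active = inhibition above the mean over all tested compounds plus 3 SD, cut at about 4.2% in these data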;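 note: 0% = DAX1-transfected cells with DMSO and 100% = empty-vector control cells with DMSO; inhibition shows as a rise in luminescence from relieved DAX1 repression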
DAX1 inh-2 = inhibitors of DAX1 repression of SF-1 activated StAR promoter | HEK293T StAR-luciferase reporter, SF-1/DAX-1 repression relief | inhibition, % at 6.8 µM | actives 1.1% (n = 370,000);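 active = inhibition above the mean over all tested compounds plus 3 SD, cut at about 3.6% in these data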;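 note: 0% = DAX-1 cells with DMSO and 100% = cells lacking DAX-1 with DMSO; higher inhibition means more luminescence from relief of DAX-1 repression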
ssDAF12 agonist = activates DAF-12 receptor from parasite S. stercoralis. HEK293 ssDAF-12/GRIP1 lit1-tk-luc reporter, luminescence; % of 3 µM dafachronic acid response. activation, % at 6.8 µM. actives 1% (n = 370,000);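 active = activation above the mean over all tested compounds plus 3 SD, cut at about 0.9% in these data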;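 note: 0% = DMSO-only wells and 100% = 3 µM delta7-dafachronic acid wells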
AHR act = activates the human aryl hydrocarbon receptor. activation, % at 5 µM. AHR-responsive luciferase reporter cells, luminescence. actives 2.5% (n = 320,000). P35869; in the data active = activation above about 47%;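 note: 0% = vehicle wells and 100% = reference agonist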
LXRb hcDAF ctr = activates human LXR-beta, counter-screen for hcDAF-12 agonists; shares compounds with hcDAF-12 act; HEK293 Gal4-LXR tk-luc reporter, luminescence, 24 h; normalized: DMSO 0%, positive control 100%; activation, % at 6.8 µM; 3,400 tested, under 10 active;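 active = mean percent activation of the reporter above a cutoff set as the average over tested compounds plus their standard deviation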
Target sequence (P55055 whole entry, looked up, the tested form may be a part): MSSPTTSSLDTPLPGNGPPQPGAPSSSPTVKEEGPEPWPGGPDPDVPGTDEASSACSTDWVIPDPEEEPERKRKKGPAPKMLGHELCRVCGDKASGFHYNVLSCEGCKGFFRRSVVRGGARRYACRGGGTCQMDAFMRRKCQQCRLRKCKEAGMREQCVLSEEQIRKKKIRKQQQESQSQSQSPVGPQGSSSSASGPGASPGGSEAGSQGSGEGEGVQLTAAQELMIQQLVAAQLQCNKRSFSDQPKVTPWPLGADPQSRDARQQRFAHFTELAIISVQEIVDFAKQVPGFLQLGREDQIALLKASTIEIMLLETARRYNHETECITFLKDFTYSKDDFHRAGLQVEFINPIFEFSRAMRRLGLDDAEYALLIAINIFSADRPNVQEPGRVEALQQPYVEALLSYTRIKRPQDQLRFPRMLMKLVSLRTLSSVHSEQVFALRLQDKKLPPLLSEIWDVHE
hcDAF12 ag = confirmation of H. contortus DAF-12 agonists. activation, % at 6.8 µM. actives 61% (n = 3,400). HEK293 hcDAF-12 lit1-tk-luc reporter, luminescence; % of Δ7-dafachronic acid response. shares compounds with hcDAF-12 act;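 active = mean activation across triplicate tests above the threshold derived from the earlier primary screen, cut at about 5.5% in these data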;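 note: 0% = DMSO only wells and 100% = 3 µM Δ7-dafachronic acid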
* marks the source's active call; other numbers are inactive results; . = not tested or not shown.

SMILES	hcDAF-12 act	hgDAF-12 ag	DAX1 inh-1	DAX1 inh-2	ssDAF12 agonist	AHR act	LXRb hcDAF ctr	hcDAF12 ag
CCOC(=O)c1c(NC(=O)CCS(=O)(=O)c2ccccc2)sc2c1CC(C)(C)NC2(C)C	-2	2	0	-1	-1	-1	.	.
CCOc1cccc2cc(C(=O)N3CC(C)OC(C)C3)c(=O)oc12 (configuration not stated)	0	3	0	0	-2	-1	.	.
O=C(Nc1cccs1)Nc1ccc(F)cc1F	-2	6	-1	0	-1	16	.	.
O=[N+]([O-])c1ccc(C2CC(c3ccccc3)=Nc3ccccc3S2)cc1 (configuration not stated)	5	7	2	-1	0	15	.	.
COc1ccc(OCc2cc(C(=O)N(Cc3nccn3C)C(C)C)no2)c2ccccc12	7.3*	7	0	-1	0	20	0	6.9*
CC1ON=C(c2ccccn2)N(Cc2ccc(S(C)(=O)=O)cc2)C1=O (configuration not stated)	10*	2	.	0	-2	.	0	0
CN(N=Cc1ccccc1O)c1ccc2ccccc2n1	8.6*	12*	4	2	2.4*	.	2	12*
Cc1ccc(-n2nnc(-c3cnc4ccccc4c3)n2)cc1	9.9*	10	5.1*	2	1.6*	24	2	14*
CCn1c(=O)cc(OCC(=O)N2CCCCCC2)c2ccccc21	-1	-3	2	0	-2	24	.	.
Clc1ccccc1C1SCC2Nc3ccccc3CN21 (configuration not stated)	7.1*	5	1	1	0	18	0	7.1*
Cc1cccc(N=Nc2c(O)[nH]c3ccc(Br)cc23)c1	12*	7	1	0	1	42	0	6.3*
Cc1cccc(NC(=O)CSc2ccc(-c3ccco3)nn2)c1	-2	1	1	-1	-1	0	.	.
Cc1ccccc1-c1nnc(-c2cccs2)o1	7.7*	9	4	1	1.3*	19	1	8.6*
Cc1nc2ccccc2nc(C)c1=NO	8.6*	12*	4	4.1*	1.0*	26	0	4
CCN1C(=O)CC(C(=O)NCCc2ccc(S(N)(=O)=O)cc2)SC1=Nc1ccc(OC)cc1 (configuration not stated)	-1	-2	0	-1	-1	1	.	.
O=C(NCCc1c[nH]c2ccccc12)c1cnc2sccn2c1=O	8.6*	10	3	3	1.4*	30	1	8.9*
Cc1ccc(S(=O)(=O)N2CCOCC2)cc1NC(=O)CSc1nnc2n1CCCCC2	0	2	1	-1	0	-2	.	.
CN(C)/N=C/c1ccc(/C=N/NC(N)=S)o1	-1	1	1	-1	-2	13	.	.
CN1N=C(C(=O)N2CCc3c([nH]c4ccccc34)C2c2ccccc2Cl)CCC1=O (configuration not stated)	7.8*	12*	0	2	1.7*	28	0	6.9*
Oc1ccc(-c2nc3ccccc3s2)cc1	7.6*	24*	1	4.2*	1.3*	55*	2	8.1*
C/C(=N\NC(=O)c1ccc(F)cc1)c1cccc(NC(=O)c2cccc(F)c2)c1	3	3	0	1	-1	29	.	.
Cc1ccc(O)c(-c2cc(-c3ccccc3F)[nH]n2)c1	11*	10	1	1	0	27	1	9.4*
Cc1nc2ccccc2c2oc(C(=O)N3CCN(C4CCCCC4)CC3)cc12	-1	-4	-6	-2	-2	17	.	.
Cc1ccc(NS(=O)(=O)c2ccccc2)c([N+](=O)[O-])c1	0	-1	-1	2	-1	.	.	.
CC1CC(C)CN(C(=O)COc2cccnc2[N+](=O)[O-])C1 (configuration not stated)	-1	-1	0	0	0	0	.	.
SMILES	hcDAF-12 act	hgDAF-12 ag	DAX1 inh-1	DAX1 inh-2	ssDAF12 agonist	AHR act	LXRb hcDAF ctr	hcDAF12 ag
Cc1cc2ccccn2c1C(=O)Nc1cccc(Cl)c1	7.0*	6	2	1	1	36	0	6.1*
CCOC(=O)c1sc2nc(-c3ccccc3)ccc2c1N	9.0*	24*	2	4.3*	0	4	2	11*
CC1=C(C#N)C(c2ccccc2O)C(C#N)=C(C)N1	9.6*	8	2	0	1	43	0	5.7*
NC(=O)c1ccccc1NC(=S)NC(=O)c1ccc(Br)o1	9.2*	7	3	1	0	35	0	5
CCN1CC2([N+](=O)[O-])C=CC(=O)C([N+](=O)[O-])(C1)C2CC(=O)c1ccccc1 (configuration not stated)	-1	0	2	0	-1	0	.	.
CCn1cc(Cl)c(C(=O)N2N=C3/C(=C/c4cccs4)CCCC3C2c2cccs2)n1 (configuration not stated)	6.6*	2	0	-1	-1	27	0	5
CC(Cc1cccc(C(F)(F)F)c1)NCCOC(=O)c1ccccc1 (configuration not stated)	0	3	-1	0	-1	-3	.	.
Cc1noc(C)c1S(=O)(=O)N(CC(=O)N1CCCCCC1)c1ccc(C(C)C)cc1	-3	-2	0	-1	-1	4	.	.
Fc1ccc(N2C(=S)SC(=Nc3ccccc3)C2=Nc2ccccc2)cc1	4	7	2	1	-1	.	.	.
O=C(Nc1ccc(Br)cc1)Nc1ccccc1Cl	7.7*	9	-1	0	0	22	1	4
CCc1nnc(NS(=O)(=O)c2ccc(N=Cc3c(C)[nH]n(-c4ccc(C)c(C)c4)c3=O)cc2)s1	0	0	0	1	-1	16	.	.
COc1ccc(/C(C)=N/N2C(=O)c3ccccc3NC2c2ccc(O)c(OC)c2)cc1 (configuration not stated)	3	9	2	1	-1	9	.	.
C/C(=N\Nc1nc2ccccc2c(=O)n1O)c1ccco1	2	4	4	1	0	12	.	.
Cc1ccc2c(c1)CCCN2C(=O)c1cccs1	7.4*	0	0	1	1	13	0	3
COc1ccc(/C(N)=N/OC(=O)c2ccc(Br)o2)cc1	8.4*	5	2	0	0	69*	0	4
CC(=O)c1cccc(NC(=S)NCCC2=CCCCC2)c1	-2	2	-1	-1	-2	4	.	.
